# KB-3-1 tox = kills parental KB-3-1 adenocarcinoma cells; KB-3-1 viability, CellTiter-Glo ATP luminescence, 72 h; Potency, µM (doses to about 46.1 µM), actives largely listed as cytotoxic; hit rate 1.4% among 400,000; AID 1347075; also: % is scaled to controls: 0 for no effect and ±100 for the full control effect; nearly all actives have a fitted effect of over 60% in size
#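 Screening of KB-3-1 cells (DMEM, 10% FBS, phenol-red free) ran from lowest to highest compound concentration; after 72 h at 37 °C viability was read luminescently and curves fitted.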
# HT1080NT lethal = kills 2HG-producing HT-1080-NT fibrosarcoma cells | HT-1080-NT fibrosarcoma viability, CellTiter-Glo ATP luminescence, 48 h | Potency, µM (top dose mostly 46.1 µM), for inactives: at the top dose activity, negative = less viability, hits mostly cytotoxic | hit rate 1.6% among 360,000;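 also: NT is the 2HG producing partner of a matched IDH1 knockdown line; 0% = DMSO-treated cells and -100% = media-only wells without cells; nearly all actives have a fitted effect of over 55% in size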
#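 HT-1080-NT fibrosarcoma cells (2HG-overproducing), 750 cells/well in RPMI with 5% FBS, dosed after 2 h and incubated 48 h at 37C. CellTiter-Glo luminescence normalized to DMSO and no-cell wells; concentration-response curves fitted and classed.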
# MCF10A rerep = inducers of DNA re-replication in MCF 10A breast cells; hit rate 2.9% among 350,000; AID 624296; MCF 10A DNA re-replication, Hoechst nuclear intensity, 48 h; Potency, µM (highest dose often 46.1 µM), for inactives: at the top dose activity, positive = re-replication, most hits filed as activators; also: % of control where 0% means no effect; nearly all actives have a fitted effect of over 50% in size
# KB-V1 MDR tox = KB-V1 MDR subline cytotoxicity | KB-V1 MDR cells viability, CellTiter-Glo, 72 h | Potency, µM (series often up to 46.1 µM), actives largely listed as cytotoxic | hit rate 3.4% among 400,000 | AID 1347076; also: % is scaled to controls: 0 for no effect and ±100 for the full control effect; nearly all actives have a fitted effect of over 60% in size
#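 Following 72 h at 37 degrees C with compound, KB-V1 cell viability was read by CellTiter-Glo luminescence, medium being phenol-red-free DMEM plus 10% FBS; concentration-response parameters came from normalized, curve-fitted qHTS data.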
# HT1080 IDH1KD tx = toxicity to HT-1080 IDH1 knockdown cells (counter line); HT-1080 IDH1 knockdown viability, ATP luminescence, 48 h; Potency, µM (top dose mostly 46.1 µM), for inactives: at the top dose activity, negative = toxicity, hits mostly cytotoxic; hit rate 2% among 360,000;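 also: 0% = DMSO wells and -100% = cell-free medium wells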
#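 Cytotoxicity counter-line: IDH1KD HT-1080, 48 h, CellTiter-Glo. Curves classed by r2, magnitude and activity.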
# SW480 rerep = induces DNA re-replication in SW480 colon adenocarcinoma cells; SW480 DNA re-replication, Hoechst DNA content imaging, 48 h; Potency, µM (titrated, usually from 46.1 µM), without a hit: at the highest dose re-replication activation, actives largely listed as activators; hit rate 1.8% among 340,000; also: % of control where 0% means no effect; nearly all actives have a fitted effect of over 55% in size
#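 SW480 cells exposed to compounds for 48 hr at 37 C, 5% CO2, then Hoechst-stained 40 min. Nuclear DNA content imaged by fluorescence scanning (405 nm excitation, 500-530 nm emission); re-replication scored as increased high-intensity nuclei.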
# * marks the source's active call; other numbers are inactive results; i = inactive; ? = inconclusive; nt = no result given; [ ] = remark or other dose. An excerpt weighted towards active compounds, which were near 8% of everything screened. Calls follow the shape of the dose curve; as a rule, active = well fitted curve in the direction sought with a large enough effect; inconclusive = small, poorly fitted or top-dose-only effect, or another doubt; inactive = no such curve, though single readings can be large; an effect the other way counts as inactive or inconclusive. Potency is read from the fitted curve at half-maximal effect.
SMILES,KB-3-1 tox,HT1080NT lethal,MCF10A rerep,KB-V1 MDR tox,HT1080 IDH1KD tx,SW480 rerep
COc1ccc(CNC(=O)Cn2cnc3c(OCc4ccccc4)ncnc32)cc1,i,-2%,1%,i,-9%,27%
CN(C)CCCN(C(=O)C1=COCCO1)c1nc2ccc(Br)cc2s1,?,21µM*,14%,?,23µM*,23%
CCc1cc2cccc(C)c2nc1SCC(=O)N1CCN(C(=O)c2ccco2)CC1,i,-2%,?,i,2%,4%
O=C(CSC1CN(C(c2ccccc2)c2ccccc2)C1)N/N=C/c1ccccc1,i,?,?,i,23µM*,-15%
COc1ccc(/C=C\C(=O)CC(O)(c2ccccc2)C(F)(F)F)cc1 (centres undefined),i,?,-4%,?,11µM*,1%
Cc1nc(-c2cccc(NC(=O)c3cccs3)c2)cs1,i,-6%,6%,i,?,14%
COc1ccc(-n2nc3c(c2NC(=O)C(C)Cl)CSC3)cc1 (centres undefined),i,2%,14%,i,0%,2%
CCn1c2ccccc2c2cc(C3N=C(N)Nc4nc5ccccc5n43)ccc21 (centres undefined),i,0%,21µM*,i,26%,16%
COc1ccc2cnnc(SCC(=O)Nc3ccc(C(=O)O)cc3)c2c1OC,i,2%,-1%,?,7%,-3%
Cc1ccc(S(=O)(=O)N2CCC(=O)N(C(COCc3ccc(C(F)(F)F)cc3)Cc3ccccc3)CC2)cc1 (centres undefined),i,3%,3.7µM*,i,-2%,25%
Cc1nn(C)cc1C(C(=O)NC1CCCCC1)N(C(=O)Cc1cccs1)c1ccc(C(C)C)cc1 (centres undefined),?,?,?,2.9µM*,?,6%
COc1ccc2nccc(/C=C/c3ccc(N(C)C)cc3)c2c1,i,nt,nt,i,nt,nt
O=C(NCCc1nc2ccccc2n1CCCOc1ccc2ccccc2c1)C1CCCCC1,i,nt,nt,i,nt,nt
Brc1ccc(-c2c[n+]3c(n2-c2ccccc2)SCC3)cc1,?,-18%,?,i,?,-14%
COc1ccccc1CNc1nc(NCc2ccccc2OC)c2sccc2n1,?,21µM*,nt,?,23µM*,nt
CCCOc1ccc(/C(O)=C2\C(=O)C(=O)N(c3ccccn3)C2c2ccccc2F)cc1C (centres undefined),i,?,?,18µM*,?,21%
Cc1cc(=O)n2nc(N3CCCC(C(=O)NCc4ccc(F)cc4)C3)sc2n1 (centres undefined),i,6%,-1%,i,9%,-3%
COc1ccc(-c2nc(-c3ccccc3)c(-c3ccc(F)cc3)[nH]2)c(OC)c1C,i,nt,nt,i,nt,nt
C=CCNc1nc(-c2sc(NC(=O)C(C)(C)C)nc2C)c(-n2cc(-c3ccccc3)nn2)s1,?,?,nt,16µM*,?,nt
CCOc1cc2[nH]c(=O)n(CCC(=O)NCCc3ccc(OC)c(OC)c3)c(=O)c2cc1OCC,i,29µM*,-3%,i,?,-19%
O=[N+]([O-])c1ccc2[nH]c3nc4ccccc4nc3c2c1,i,-14%,10%,i,?,9%
CC(=O)N1c2ccccc2C(C)(c2ccc(C)cc2)CC1(C)C (centres undefined),i,nt,nt,i,nt,nt
Cc1ccc(C)c(N2CCN(C(=O)c3csc4ccccc34)CC2)c1,?,-12%,16µM*,?,-8%,3%
COc1cccc(CNc2ncnc3cc(Cl)ccc23)c1,i,-8%,?,?,?,?
COc1ccc(NC(=O)c2c(Nc3ccccc3)sc(C(=O)c3ccc(F)cc3)c2N)cc1,2.1µM*,?,18%,?,?,5%
CCOC(=O)c1[nH]c2ccc(C)cc2c1N,i,2%,4%,?,3%,1%

# High-throughput results (PubChem)
